This test addresses Genome polyprotein (Dengue virus type 2 (strain 16681-PDK53)) (UniProt P29991). Put plainly: Dengue-2 NS5 methyltransferase inhibitors, primary screen, biochemical, confirmation dose response (AID 588689). The conditions noted are these: Dengue-2 NS5 methyltransferase capping enzyme assay, at 25 µM, stronger effect = higher value.
Where [1] appears, read: measured here: pilot screen replicate inhibition.

Structures are written as SMILES. In all, about 340,000 compounds went through this assay and about 1,000 (0.29%) were called active. Cut-off read from the data, not from the text of the source: inconclusive = inhibition above about 29% without an active follow-up result; inactive = below that. Not all results are given here. Results with a measured potency or affinity are listed apart.

In general, inhibition refers to the drop in the measured response relative to a control, in per cent. `COCCN(C(=O)CSc1nnc(-c2cccc(Cl)c2)n1N)c1c(N)n(CC(C)C)c(=O)[nH]c1=O`: the inhibition is -1.15% (inactive). In the case of `C/C=N\NC(=O)CNC(=O)CNC(=O)c1ccccc1`, the inhibition is -9.83% (inactive).

Take `Oc1ccc(Cl)cc1CNC1CCCCC1`: the inhibition is -11.2% (inactive).

`Oc1ccc(CNC2CCCCC2)cc1`: the inhibition is -4.06% (inactive).

Take `CC(=O)NCCNC(=O)c1oc2ccccc2c1CSc1ncn[nH]1`: the inhibition was 0% (inactive). On the same count and under the same terms, for `Cc1cc(C)nc(N/N=C/c2ccccc2OCC(=O)O)n1` the value was 0% (inactive). In the case of `COc1cccc(N=Cc2nc(-c3ccccc3)oc2OC(C)=O)c1`, the inhibition is -7.76% (inactive). With `COc1ccc(N=Cc2nc(-c3ccccc3)oc2OC(C)=O)cc1`, the inhibition is -15.3% (inactive). Take `O=C1c2ccccc2C(=O)N1c1ccccc1`: the inhibition is -3.62% (inactive).

Take `COc1ccc(-c2noc(-c3ccccc3C(=O)NCc3ccco3)n2)cc1OC`: the inhibition is -1.61% (inactive).

For `CCOC(=O)N1CCN(C(=O)/C=C/c2ccc(OC)c(OC)c2)CC1`, the inhibition is -5.82% (inactive). On to `CCOc1ccccc1/C=c1\sc2ncnn2c1=O`, for which the inhibition was 3.42% (inactive).

For the molecule `COc1ccccc1/C=c1\sc2nc(-c3ccco3)nn2c1=O`, the inhibition was 20.1% (inactive). Regarding `COc1ccccc1/C=c1\sc2nc(-c3ccccc3OC)nn2c1=O`, the inhibition is 5.01% (inactive). Moreover, the inhibition under setting [1] came to 1.52%.

Regarding `COc1ccccc1/C=C/C=c1\sc2nc(=O)c(Cc3ccccc3)nn2c1=O`, the inhibition was -9.19% (inactive).

On to `Cc1cccc(NS(=O)(=O)c2ccc(NS(=O)(=O)c3cccs3)cc2)c1`, for which the inhibition is 13.3% (inactive). With `N#C/C=C/N1CCC(Cc2ccccc2)CC1`, the inhibition was -4.96% (inactive).

For `N#CCCN(C(=O)COC(=O)Cc1ccc(Br)cc1)c1ccccc1`, the inhibition is -13.2% (inactive). Turning to `CC(C)c1[nH]c(=O)c(C#N)c2c1CSC(C)(C)C2`, the inhibition was -6.61% (inactive). Same read-out and setting: for `COc1ccc(C(CCN2CCOCC2)c2c(O)cc(OC)cc2OC)cc1` (stereo not drawn) the value was -0.7% (inactive); for `Oc1ccccc1CNCc1ccccc1`, -2.38% (inactive); for `OCc1ccccc1CNCc1ccccc1`, -5.52% (inactive). In the case of `CSc1ncccc1C(=O)OCc1cccc([N+](=O)[O-])c1`, the inhibition is 0% (inactive). Consider `COc1ccc(NC(=O)N(C)C[C@@H]2OCc3cnnn3CCCC(=O)N([C@H](C)CO)C[C@H]2C)cc1`, for which the inhibition was 0.55% (inactive). On the same count and under the same terms, to `Cc1ccc(C(=O)Nc2ccc3cn[nH]c3c2)cc1S(=O)(=O)N1CCOCC1` belongs -0.88% (inactive); to `CC(C)c1cc(=O)oc2c3c4c(cc12)CCCN4CCC3`, 0% (inactive); to `O=c1oc2c3c4c(cc2c2c1CCC2)OCCN4CCC3`, 24.7% (inactive). With `N/C(=N\OC(=O)CCC1CCCCC1)c1cccc([N+](=O)[O-])c1`, the inhibition was -1.88% (inactive). Besides, the inhibition under setting [1] was 1.82%. As for `O=C(CSc1ccccc1)N1CCN(S(=O)(=O)c2ccccc2F)CC1`, the inhibition was 3.25% (inactive). As for `CCCCn1c(NC(=O)c2ccco2)c(S(=O)(=O)c2ccc(C)cc2)c2nc3ccccc3nc21`, the inhibition was -64.2% (inactive). Same read-out and setting: for `C=CCn1c(NC(=O)c2ccc(Br)o2)c(S(=O)(=O)c2ccccc2)c2nc3ccccc3nc21` the value was -4.19% (inactive). Same read-out and setting: to `OCCC1CN(Cc2cnn(-c3ccccc3Cl)c2)CCN1Cc1ccsc1` (stereo not drawn) belongs -2.26% (inactive). Still for that read-out and setting: to `CC(C)N(C(=O)[C@H]1C[C@H](CC(=O)NCCN2CCOCC2)C(=O)N2CCc3c([nH]c4cc(-c5ccco5)ccc34)[C@]12C)C(C)C` belongs -6.51% (inactive); to `Cc1cccc(C2c3c(n(C)c(=O)n(C)c3=O)N=C3c4ccccc4C(=O)C32)c1` (stereo not drawn), 2.3% (inactive). `Cc1nn(-c2ccccc2)c(C)c1-c1ccccc1O`: the inhibition was -5.22% (inactive). Besides, under setting [1], the inhibition was -6.7%. Consider `O=C(O)COc1ccc2nsnc2c1Cl`, for which the inhibition was -9.55% (inactive). Take `C=C(CC)C(=O)c1ccc(OCC(=O)O)c(Cl)c1Cl`: the inhibition is -3.73% (inactive).

Turning to `CCOCCCNCC(O)c1ccccc1` (stereo not drawn), the inhibition was 0% (inactive). The same measure, in the same setting: for `CC1(C)CC(=NO)CC(C)(C)N1` the value was 0% (inactive). The same measure, in the same setting: for `COc1ccc([N+](=O)[O-])cc1NS(=O)(=O)c1ccccc1` the value was 5.1% (inactive); for `COc1ccc(S(=O)(=O)/N=C2/NC(=O)/C(=C\c3cc(OC)c(OC)cc3[N+](=O)[O-])S2)cc1`, 2.45% (inactive).

Consider `COc1cc(C(=O)Nc2ccc(S(=O)(=O)Nc3ncccn3)cc2)c([N+](=O)[O-])cc1OC`, for which the inhibition is 0.74% (inactive). Still for that read-out and setting: to `Cc1cc(NS(=O)(=O)c2ccccc2)c([N+](=O)[O-])cc1C` belongs 4.34% (inactive); to `Cc1ccc(/C=N/NC(=O)C(C)Oc2cccc3ccccc23)o1` (stereo not drawn), -3.22% (inactive); to `CCC1(C)NC(=O)N(CC(=O)N2CCC(Cc3ccccc3)CC2)C1=O` (stereo not drawn), -9.76% (inactive).

Consider `CC(Cc1ccccc1)=NNc1ccc([N+](=O)[O-])cc1[N+](=O)[O-]`, for which the inhibition is 10.5% (inactive).

Regarding `C/C(CC(C)C)=N/Nc1ccc([N+](=O)[O-])cc1[N+](=O)[O-]`, the inhibition was -3.83% (inactive).

In the case of `CC(=O)NC(C)c1nc2ccccc2n1C(C)C` (stereo not drawn), the inhibition was -3.46% (inactive). Consider `COc1ccc(/C=C/C=C2\NC(=S)NC2=O)cc1`, for which the inhibition was -2.15% (inactive).

With `CC(/C=C1\NC(=S)NC1=O)=C\c1ccccc1`, the inhibition was -7.18% (inactive).

Turning to `CCC(C)(C(=O)NC1CCCC1)N(C(=O)CNC(=O)c1ccccc1)c1c(C)n(C)n(-c2ccccc2)c1=O` (stereo not drawn), the inhibition was 0% (inactive). The same measure, in the same setting: to `COc1ccc(CNC(=O)c2cc3ccccc3oc2=O)cc1` belongs -1.96% (inactive); to `COc1ccc(CN(C)CC(=O)Nc2c(C)cccc2C)c(OC)c1`, 1.51% (inactive). Same read-out and setting: to `CCOc1cc(S(=O)(=O)Nc2cc(C)cc(C)c2)ccc1Cl` belongs 0% (inactive).

As for `COc1ccc(NS(=O)(=O)c2ccc(Cl)c(N)c2)cc1Br`, the inhibition is -3.69% (inactive). With `COc1ccccc1CCC(=O)N(C)CC(=O)Nc1ccc(F)cc1`, the inhibition is 1.3% (inactive). Turning to `O=C(NNc1cccc(Cl)c1)c1cccnc1Cl`, the inhibition was -5.34% (inactive).

For the molecule `COc1ccc(/C=C(/C#N)C(=O)Nc2ccccc2C)cc1C(=O)O`, the inhibition was 0% (inactive).

On to `COc1cc(/C=C(\C#N)C(=O)Nc2cccc3ncccc23)cc(OC)c1OC`, for which the inhibition is -57.5% (inactive). Regarding `O=C(CN1CCN(C(c2ccccc2)c2ccccc2)CC1)NC(=O)NCc1ccco1`, the inhibition is -1.64% (inactive).

As for `Oc1ccc(/C=N/N(c2ccccc2)c2ccccc2)c(O)c1O`, the inhibition is 9.52% (inactive). On the same count and under the same terms, to `CCN(CC)c1ccc(/C=N/N=C(c2ccccc2)c2ccccc2)c(O)c1` belongs -35.6% (inactive); to `COc1cc(/C=N/N=C(/C(=O)c2ccccc2)c2ccccc2)cc(OC)c1O`, 0% (inactive); to `O=C(/C(=N/N=C/c1ccc(O)c(O)c1)c1ccccc1)c1ccccc1`, 7.23% (inactive). With `CC(C)c1ccc(Nc2nc(N3CCOCC3)nc(N3CCOCC3)n2)cc1`, the inhibition was -4.95% (inactive). On to `COC(=O)C(C(=O)OC)N1C(=O)CCC1=O`, for which the inhibition was -3.21% (inactive). Still for that read-out and setting: to `CC(=O)c1ccc(NC(=O)CCc2nnc3ccc(N4CCCC4)nn23)cc1` belongs 1.97% (inactive). Regarding `CN(C)C1=NC[C@H](Cc2ccccc2)N1CC1CCC(C(C)(C)C)CC1` (stereo partly drawn), the inhibition was 0.79% (inactive).

For the molecule `Cc1ccc([C@@H]2CC=C(C(=O)O)[C@H](c3ccccc3)N2S(=O)(=O)c2ccc(C)cc2)cc1`, the inhibition is -3.2% (inactive). As to `Cc1ccc(S(=O)(=O)N2[C@@H](c3ccc(C(C)(C)C)cc3)C(C(=O)O)=CC[C@H]2c2ccc(C(C)C)cc2)cc1`, the inhibition was -2.65% (inactive). The inhibition under setting [1] amounted to 0.6%.

As to `Cc1ccc([C@@H]2CC=C(C(=O)O)[C@H](c3ccc(Cl)cc3)N2S(=O)(=O)c2ccc(C)cc2)cc1`, the inhibition is 19.5% (inactive). As to `Cc1ccc(S(=O)(=O)N2[C@@H](c3ccc(Cl)cc3)C(C(=O)O)=CC[C@H]2c2ccc(Cl)cc2)cc1`, the inhibition was 13.5% (inactive). For `Cc1ccc(S(=O)(=O)NCCC(=O)OCC(=O)N(Cc2ccccc2)C(C)(C)C)cc1`, the inhibition is 7.2% (inactive). On the same count and under the same terms, to `CC1(C)CC2CC(C)(CN2C(=O)COC(=O)c2cccc([N+](=O)[O-])c2)C1` (stereo not drawn) belongs 6.17% (inactive); to `CC(C(=O)Nc1ccccc1F)N1C(=O)c2ccccc2C1=O` (stereo not drawn), 4.32% (inactive). For `CC(C(=O)Nc1ccc2c(c1)OCO2)N(C)CC(=O)Nc1ccc(Cl)cc1` (stereo not drawn), the inhibition was 2.29% (inactive).

As for `Cc1ccc2c(C(=O)CN3CCCCC3CCO)c(C)[nH]c2c1` (stereo not drawn), the inhibition is -12.1% (inactive). Turning to `Cc1ccc(N2CN(Cc3ccco3)CNC2=S)cc1`, the inhibition is -4.68% (inactive). Same read-out and setting: for `CC(OC(=O)C1CC1C)C(=O)Nc1ncc(Cl)cc1Cl` (stereo not drawn) the value was -5.81% (inactive); for `O=S(=O)(Nc1nc2ccccc2nc1NCc1ccco1)c1ccc(F)cc1`, 21.1% (inactive). The same measure, in the same setting: to `O=S(=O)(Nc1nc2ccccc2nc1NCc1ccco1)c1ccccc1` belongs 26.3% (inactive); to `CCCNC(=O)NC(=O)c1cnccc1C(F)(F)F`, 3.85% (inactive); to `CC1=NOC(=O)/C1=C/c1ccc(O)c(Cl)c1`, 6.53% (inactive). Still for that read-out and setting: to `CC1=NOC(=O)/C1=C/c1ccc(O)cc1` belongs 33.3% (inactive). As for `CC1=NOC(=O)/C1=C/c1ccc(O)c(Br)c1`, the inhibition was -9.14% (inactive). Take `CCN(CC)c1ccc(/C=C2/C(=O)ON=C2C)cc1`: the inhibition was -145% (inactive). The same measure, in the same setting: for `CCc1nc(SCC(=O)NCCc2ccccc2)n[nH]1` the value was 0% (inactive); for `CCCC(c1nnnn1C(C)(C)CC)N1CCN(C(=O)c2ccco2)CC1` (stereo not drawn), 3.16% (inactive). Still for that read-out and setting: for `O=C(c1cccc(S(=O)(=O)Nc2ccc(Br)cc2)c1)N1CCCC1` the value was -8.06% (inactive). The same measure, in the same setting: to `COc1ccc(S(N)(=O)=O)cc1C(=O)NNC(=O)c1cccc(S(=O)(=O)N2CCOCC2)c1` belongs 3.75% (inactive). `Cc1ccc(C)c(S(=O)(=O)N2CCCC2CNC(=O)C(=O)NCc2ccco2)c1` (stereo not drawn): the inhibition was 0% (inactive). As to `O=C(CN1CCC(c2nc3ccccc3s2)CC1)N1CCCCC1`, the inhibition was -11.7% (inactive). The same measure, in the same setting: to `O=C1C=CC(=O)N1c1ccccc1N1C(=O)C=CC1=O` belongs 5.05% (inactive); to `O=C1c2ccccc2C(=O)N1N(c1ccccc1)c1ccccc1`, 0% (inactive).
